Assay [1] is described as follows: qHTS assay to identify small molecule antagonists of the vitamin D receptor (VDR) signaling pathway - cell viability counter screen (AID 743225). Further: on the % scale 0 is the no-effect control and ±100 the full control effect; nearly all actives have a fitted effect of over 50% in size. Put shortly: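 Read-out: CellTiter-Glo luminescence measured 30 min after reagent addition at room temperature. Cells were VDR-bla HEK 293T exposed 16 h at 37C, 5% CO2, to compound with 3 nM final calcitriol agonist.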
(In general: qHTS replaces the single test concentration by a dilution series.)

Assay [2] in a line: qHTS assay to identify small molecule agonists of the endoplasmic reticulum stress response signaling pathway (AID 1159516; active means well fitted activation curve with a large enough effect in the signal ratio in the repeat runs, not every such curve was filed as active; the % refers to the signal ratio; further: on the % scale 0 is the no-effect control and ±100 the full control effect). Put shortly: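 Ratiometric FRET readout (405 nm excitation; 460 and 530 nm emission) of a beta-lactamase gene driven by the ER stress response element, after 2 hr substrate loading. HeLa ESRE-bla cells were seeded overnight and treated with compounds for only 5 hr at 37 C.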

A short description of assay [3]: qHTS assay to identify small molecule agonists of the endoplasmic reticulum stress response signaling pathway - cell viability counter screen (AID 1159517; calls by dose curve; further: series mostly up to about 61 µM; on the % scale 0 is the no-effect control and ±100 the full control effect; nearly all actives have a fitted effect of over 50% in size). The gist of the method: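 Steps: seed 1,500 ESRE-bla HeLa cells per well; incubate overnight at 37 C, 5% CO2; add compounds in DMSO for 5 hr; run FRET substrate 2 hr RT; add CellTiter-Glo, wait 30 min, read luminescence.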

Assay [4] can be described thus: qHTS assay to identify small molecule antagonists of the retinoid-related orphan receptor gamma (ROR-gamma) signaling pathway - cell viability counter screen (AID 1159520). Further: on the % scale 0 is the no-effect control and ±100 the full control effect; nearly all actives have a fitted effect of over 50% in size. The gist of the method: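 Tet-on ROR gamma CHO cells were given compounds for 2 hr, then doxycycline hyclate at 1 uM final, and incubated 16 hr at 37 C. Viability was measured as ATP content by CellTiter-Glo luminescence.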

Assay [5] concerns the target Nuclear receptor ROR-gamma (Homo sapiens) (UniProt P51449). Briefly: qHTS assay to identify small molecule antagonists of the retinoid-related orphan receptor gamma (ROR-gamma) signaling pathway (AID 1159521; further: nearly all actives have a fitted effect of over 50% in size; further: potency means the concentration at half of the fitted maximal effect). Put shortly: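 CHO Tet-on RORγ, RORE-luc reporter. Cpd 2 h pre-incubation, then dox hyclate 1 uM final, 16 h, 37 C/5% CO2. ONE-Glo luminescence; decrease = antagonist.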

The nature of assay [6]: qHTS assay to identify small molecule agonists of the AP-1 signaling pathway - cell viability counter screen (AID 1159525; calls by dose curve; further: nearly all actives have a fitted effect of over 55% in size). The gist of the method:
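Same-well cytotoxicity counter screen of the Tox21 10K library in ME-180 cells. The readout is ATP-dependent luminescence after 5 h compound treatment. Data are normalised to DMSO and tetra n-octyl ammonium bromide controls.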

Assay [7] in a line: qHTS assay to identify small molecule agonists of the AP-1 signaling pathway (AID 1159526; calls by dose curve; further: on the % scale 0 is the no-effect control and ±100 the full control effect).
Assay [8] addresses Retinoic acid receptor RXR-alpha (Homo sapiens) (UniProt P19793). Briefly: qHTS assay to identify small molecule agonists of the RXR signaling pathway (AID 1159527; calls by dose curve; further: nearly all actives have a fitted effect of over 35% in size; further: potency means the concentration at half of the fitted maximal effect; on activation: on the % scale 0 is the no-effect control and ±100 the full control effect). Put shortly: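 Read-out: beta-lactamase FRET ratio (405 nm excitation, 460 and 530 nm emission) after 2 hr substrate loading at room temperature. Cells were RXR-alpha-UAS-bla HEK 293T treated with compounds for 16 hr in 2% charcoal-stripped FBS medium.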

A short description of assay [9]: qHTS assay to identify small molecule agonists of the RXR signaling pathway - cell viability counter screen (AID 1159529). Put shortly:
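HEK 293T RXRa-bla cells, 2% CS-FBS; 5 h settle; cpd 16 h 37 C, 5% CO2; CellTiter-Glo 30 min RT, luminescence. Tetraoctyl ammonium bromide as positive control.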

“And” between values parts separate entries of the source, which are not always exact repeats. Equal values may be shown once. Results filed as inconclusive are left out. The source holds several records for some structures; these can differ, active in one and inactive in another. The source made the active and inactive calls. Unless noted, the call rests on the fitted dose curve; in most records, active means well fitted curve in the direction sought with a large enough effect in the repeat runs; inconclusive means weak or mixed curves; inactive means no such curve, though single readings can be large; an effect the other way counts as inactive or inconclusive.

Retinoic acid receptor RXR-alpha (Homo sapiens), sequence (P19793 whole entry, looked up): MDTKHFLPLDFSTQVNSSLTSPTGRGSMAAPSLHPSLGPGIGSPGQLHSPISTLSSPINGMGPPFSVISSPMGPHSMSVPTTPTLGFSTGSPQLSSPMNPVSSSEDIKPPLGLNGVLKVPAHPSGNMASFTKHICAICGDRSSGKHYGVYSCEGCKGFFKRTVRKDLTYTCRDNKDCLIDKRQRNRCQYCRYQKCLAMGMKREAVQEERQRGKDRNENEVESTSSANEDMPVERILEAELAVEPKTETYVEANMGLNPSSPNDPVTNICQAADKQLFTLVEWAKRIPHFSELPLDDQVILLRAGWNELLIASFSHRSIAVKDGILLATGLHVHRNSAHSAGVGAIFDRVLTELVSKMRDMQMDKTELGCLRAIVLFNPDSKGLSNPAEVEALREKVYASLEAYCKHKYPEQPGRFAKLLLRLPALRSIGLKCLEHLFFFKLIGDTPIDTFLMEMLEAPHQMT

Regarding `O=c1c(O)c(-c2ccc(O)c(O)c2)oc2cc(O)cc(O)c12`, the Potency result in assay [1], in [2], in assay [3], in [4], in [6] and in assay [8] was “inactive” each time. Also, the Potency entry in [9] is “inactive”. In addition, in assay [5], the Potency result was “inactive and 43.6 µM (active) and 54.5 µM (active)”. Further, the outcome in assay [7] was inactive.
For the molecule `N[C@@H](Cc1cc(I)c(Oc2ccc(O)c(I)c2)c(I)c1)C(=O)O`, the Potency result in assay [1], in [2], in [3], in assay [4], in assay [5] and in assay [6] was “inactive” in each case. Moreover, the Potency entry in assay [9] was “inactive”. For the same molecule, the result in assay [7] was inactive.
As for `Cc1ncc(CO)c(CO)c1O`, the Potency result in assay [1], in assay [4], in assay [5], in [6] and in assay [9] was “inactive” each time. Besides, the result in assay [7] was inactive.
Regarding `O=[N+]([O-])c1ccccc1C(F)(F)F`, the Potency entry in assay [1], in assay [2], in assay [4], in assay [5], in assay [6] and in [9] was “inactive” throughout. Also, in assay [7], the molecule was classed as inactive.
Turning to `Cc1nnc(NS(=O)(=O)c2ccc(N)cc2)s1`, the Potency entry in assay [1], in assay [2], in [4], in assay [5], in [6] and in assay [8] was “inactive” each time. The Potency result in assay [9] is “inactive”. In addition, the outcome in assay [7] was inactive.
As for `COc1ccccc1[N+](=O)[O-]`, the Potency entry in [1], in assay [3], in assay [4], in assay [5], in assay [6] and in assay [8] was “inactive” throughout. Further, the Potency entry in assay [9] was “inactive”. Moreover, in [7], the outcome was inactive.
As for `CCCN(CCC)C(=O)SCC`, the Potency entry in assay [1], in [3], in assay [4], in [5], in assay [6] and in assay [9] was “inactive” throughout. For the same molecule, the call in assay [7] was inactive. Also, in assay [8], the Potency is 12.3 µM (active).
In the case of `Cc1ccccc1Cl`, the Potency entry in assay [1], in [2], in [3], in [4], in assay [5] and in assay [6] was “inactive” throughout. Also, the Potency entry in assay [8] and in assay [9] was “inactive” each time. Moreover, in [7], the result was inactive.
For the molecule `CCn1cc(C(=O)O)c(=O)c2cc3c(cc21)OCO3`, the Potency result in assay [1], in [2], in [4], in [5], in assay [6] and in [9] was “inactive” throughout. Further, the result in assay [7] was inactive.
For the molecule `Nc1cccc(N)n1`, the Potency result in [1], in assay [2], in [3], in assay [4], in assay [5] and in assay [6] was “inactive” throughout. Further, the Potency entry in [8] and in assay [9] was “inactive” each time. The outcome in assay [7] was inactive.
Turning to `Nc1cccc(C(F)(F)F)c1`, the Potency result in assay [1], in [3], in [4], in [5], in [6] and in assay [8] was “inactive” each time. Moreover, in [9], the Potency result is “inactive”. The outcome in assay [7] was inactive.
On to `OB(O)O`, for which the Potency result in [1], in assay [2], in [3], in assay [4], in assay [5] and in assay [6] was “inactive” throughout. In addition, the Potency entry in assay [9] is “inactive”. The call in assay [7] was inactive. The Potency in assay [8] was 15.5 µM (active).
In the case of `CCCCCCCCCCCC(=O)N(C)CC(=O)O`, the Potency result in assay [1], in assay [3], in assay [4], in [5] and in assay [6] was “inactive” throughout. Besides, the activation in [7] was -13.8% [at 6.97 µM] (inactive). Besides, the activity change, negative = cytotoxicity in [9] is 3.37% [at 6.97 µM] (inactive).
Turning to `NC(=O)NC(N)=O`, the Potency result in assay [1], in assay [2], in assay [4], in assay [5], in assay [6] and in assay [8] was “inactive” throughout. The Potency entry in [9] was “inactive”. The molecule was classed as inactive in assay [7].
For the molecule `CCCCCC(C)=O`, the Potency result in [1], in assay [2], in [4], in assay [5], in [6] and in assay [8] was “inactive” in each case. Moreover, in assay [9], the Potency entry was “inactive”. Further, the call in assay [7] was inactive.
Consider `COc1ccc(N)c(OC)c1`, for which the Potency entry in [1], in assay [3], in [4], in [5], in [6] and in assay [9] was “inactive” throughout. Besides, in assay [7], the molecule was classed as inactive.
As for `C=C(C)CC(C)(C)C`, the Potency result in [1], in assay [2], in assay [3], in assay [4], in [5] and in assay [6] was “inactive” in each case. In addition, the Potency entry in assay [8] and in assay [9] was “inactive” throughout. Moreover, the molecule was classed as inactive in [7].
Regarding `CC1(C)[C@@H](O[C@H]2O[C@H](C(=O)O)[C@@H](O)[C@H](O)[C@H]2O[C@@H]2O[C@H](C(=O)O)[C@@H](O)[C@H](O)[C@H]2O)CC[C@]2(C)[C@H]3C(=O)C=C4[C@@H]5C[C@@](C)(C(=O)O)CC[C@]5(C)CC[C@@]4(C)[C@]3(C)CC[C@@H]12`, the Potency entry in assay [1], in assay [2], in [4], in assay [5], in assay [6] and in [8] was “inactive” throughout. Further, the Potency result in assay [9] was “inactive”. Moreover, the call in [7] was inactive.
Consider `CC(COCC(C)OC(=O)c1ccccc1)OC(=O)c1ccccc1` (stereo unspecified), for which the Potency entry in assay [1], in [2], in assay [3], in assay [4], in assay [5] and in assay [6] was “inactive” throughout. The Potency entry in assay [9] is “inactive”. Moreover, the molecule was called inactive in assay [7].
In the case of `CC(=O)OCc1ccc2c(c1)OCO2`, the Potency entry in [1], in [3], in assay [4], in assay [5], in assay [6] and in [9] was “inactive” each time. Also, the outcome in assay [7] was inactive.
Regarding `Cc1ccc(Cl)cc1`, the Potency result in assay [1], in assay [3], in [4], in assay [5], in assay [6] and in assay [9] was “inactive” in each case. Further, the result in assay [7] was inactive.
For `Cc1ccc(C(C)C)cc1`, the Potency entry in [1], in assay [2], in assay [3], in [4], in assay [5] and in [6] was “inactive” each time. The Potency entry in assay [9] is “inactive”. Besides, the result in assay [7] was inactive.
`CC(C)(C)NC[C@H](O)COc1nsnc1N1CCOCC1`: the Potency result in assay [1], in assay [2], in assay [3], in assay [4], in assay [5] and in assay [6] was “inactive” throughout. In addition, the Potency result in assay [9] was “inactive”. In addition, the outcome in [7] was inactive.
Consider `CC(=O)OCCC(C)C`, for which the Potency result in [1], in assay [2], in assay [3], in assay [4], in [5] and in assay [6] was “inactive” throughout. Also, in [9], the Potency entry was “inactive”. Further, the molecule was classed as inactive in assay [7].
On to `Cc1ccccc1C=O`, for which the Potency result in assay [1], in assay [2], in assay [4], in [5], in assay [6] and in assay [8] was “inactive” each time. In addition, the Potency entry in [9] was “inactive”. In addition, the molecule was classed as inactive in assay [7].
As for `CC(=O)OC/C=C(\C)CCC=C(C)C`, the Potency entry in assay [1], in [2], in [4], in assay [5], in assay [6] and in assay [8] was “inactive” each time. Besides, the Potency result in [9] is “inactive”. The result in assay [7] was inactive.
As for `COc1cc(NC(=O)CC(C)=O)c(OC)cc1Cl`, the Potency entry in [1], in assay [3], in assay [4], in assay [5], in assay [6] and in assay [8] was “inactive” throughout. In addition, the Potency entry in assay [9] is “inactive”. For the same molecule, in assay [7], the outcome was inactive.
As for `Cc1ccc(C)c(S(=O)(=O)O)c1`, the Potency result in [1], in [3], in [4], in [5], in assay [6] and in assay [8] was “inactive” in each case. Further, in assay [9], the Potency result was “inactive”. In addition, in [7], the molecule was classed as inactive.
With `CC(=O)C(C)C`, the Potency result in [1], in assay [2], in [3], in assay [4], in assay [5] and in assay [6] was “inactive” in each case. Moreover, the Potency result in assay [8] and in assay [9] was “inactive” each time. For the same molecule, in assay [7], the outcome was inactive.
`CN1CCCC1=O`: the Potency result in assay [1], in assay [2], in [4], in [5], in assay [6] and in assay [8] was “inactive” throughout. Further, the Potency entry in assay [9] is “inactive”. For the same molecule, in [7], the molecule was called inactive.
For `CC1(C)C(=O)N(Cl)C(=O)N1Cl`, the Potency entry in assay [1], in assay [3], in assay [4], in [5], in [6] and in assay [8] was “inactive” in each case. Further, the Potency entry in assay [9] was “inactive”. Besides, the molecule was classed as inactive in assay [7].

For the origin of these results see PubChem BioAssay (Tox21).
